Records with an inconclusive call do not appear. Calls of active or inactive are those of the source. How the source made its calls: active means hit-call score of the fitted dose curve at least 0.9, where 1 is the maximum; inconclusive means response in the unintended direction; inactive means score below 0.9.
What follows are molecules tested against Glucocorticoid receptor (Homo sapiens) (UniProt P04150) (assay: ATG_hGR_EcoTox2: Attagene TRANS-FACTORIAL EcoTox-2 HepG2 Assay for human Glucocorticoid Receptor (GR)).
Protocol: ATG_EcoTox2 is a cell-based, multiplexed assay created by modifying the existing Attagene TRANS-FACTORIAL system to include a panel of nuclear receptors from some or all the following species: human (Homo sapiens), african clawed frog (Xenopus laevis), rainbow trout (Oncorhynchus mykiss), japanese medaka (Oryzias latipes), and zebrafish (Danio rerio). The ECOTOX2-FACTORIAL format uses HepG2, a human liver cell line, with measurements taken at 24 hours after chemical dosing in a 24-well plate. ATG_hGR_EcoTox2 is one of 29 assay components calculated in the ATG_EcoTox2 assay. It is designed to make measurements of mRNA induction, a form of inducible reporter, as detected with fluorescence intensity signals by Reverse transcription polymerase chain reaction (RT-PCR) and Capillary electrophoresis technology.The assay endpoint ATG_hGR_EcoTox2 was analyzed in the positive analysis fitting direction relative to DMSO as the negative control and baseline of activity. Using a type of inducible reporter, measures of mRNA for gain-of-signal activity can be used to understand the reporter gene at the transcription factor-level as they relate to the gene for glucocorticoid receptor. Furthermore, this assay endpoint can be referred to as a primary readout, because this assay has produced multiple assay endpoints where this one serves a reporter gene function. To generalize the intended target to other relatable targets, this assay endpoint is annotated to the nuclear receptor intended target family, where the subfamily is steroidal.
Human liver HepG2 cells are transiently transfected with multiple reporter transcription units (MRTUs) in 6-well plates using FuGene 6 reagent (Roche; 3 ml FuGene/1 mg DNA). The MRTU constructs are regulated by a cis-regulating element (promoter). Each RTU expresses a GAL4-UAS that regulates the transcription of a nearby target reporter gene sequence. A major difference between the CIS and TRANS system is that in CIS activities of endogenous TFs are measured, whereas the TRANS assay evaluates changes in activities of exogenous, chimeric NR-Gal4 proteins. […] At the end of 24 hour incubation, total RNA was isolated using TriZol reagent (Invitrogen). The isolated RNA is then reverse-transcribed using oligo(dT) primer and Mo-MLV reverse transcriptase (Invitrogen) with DNAse I (Ambion) treatment for 30 min. The one-tenth of the produced cDNA was amplified by PCR using Taq DNA polymerase (Invitrogen) and two reporter sequence-specific primers. […] The fragments were purified using Qiaquick PCR columns (Qiagen), analyzed on an ABI 3130xL genetic analyzer (Applied Biosystems) with peak positions identified by using a set of X-rhodamine (ROX)-labeled MapMarker1000 molecular weight standards (BioVentures). […]

Chain of Glucocorticoid receptor (Homo sapiens) (P04150 whole entry, looked up): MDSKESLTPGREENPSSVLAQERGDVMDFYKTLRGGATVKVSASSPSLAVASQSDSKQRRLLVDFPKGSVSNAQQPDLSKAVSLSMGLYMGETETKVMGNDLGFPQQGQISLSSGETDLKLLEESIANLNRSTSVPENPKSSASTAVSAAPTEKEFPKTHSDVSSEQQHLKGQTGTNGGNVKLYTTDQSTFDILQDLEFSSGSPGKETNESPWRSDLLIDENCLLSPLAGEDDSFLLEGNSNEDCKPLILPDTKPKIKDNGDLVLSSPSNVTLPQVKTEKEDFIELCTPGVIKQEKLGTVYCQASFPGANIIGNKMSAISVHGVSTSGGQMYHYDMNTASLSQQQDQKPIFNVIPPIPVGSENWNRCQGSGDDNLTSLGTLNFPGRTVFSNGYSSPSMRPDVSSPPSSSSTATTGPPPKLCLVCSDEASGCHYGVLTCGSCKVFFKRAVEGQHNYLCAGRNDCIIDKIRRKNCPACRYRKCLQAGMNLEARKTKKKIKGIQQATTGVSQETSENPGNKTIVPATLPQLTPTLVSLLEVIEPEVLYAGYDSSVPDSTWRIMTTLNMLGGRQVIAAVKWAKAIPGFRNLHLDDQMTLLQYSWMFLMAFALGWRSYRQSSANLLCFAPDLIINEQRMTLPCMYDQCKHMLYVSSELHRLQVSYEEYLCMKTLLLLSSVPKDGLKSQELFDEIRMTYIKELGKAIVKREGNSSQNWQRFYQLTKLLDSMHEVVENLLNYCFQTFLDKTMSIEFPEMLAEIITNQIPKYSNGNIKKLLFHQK

SMILES | outcome | AC50
CCCCOCN(C(=O)CCl)c1c(CC)cccc1CC | inactive | –
CC(c1cc2ccccc2s1)N(O)C(N)=O (centres undefined) | – | 50 µM (active)
CC(C)(Oc1ccc(Cl)cc1)C(=O)O | inactive | –
O=P(Oc1ccccc1)(Oc1ccccc1)Oc1ccccc1 | inactive | –
